# Test results: PubChem BioAssay (Tox21)
# Several values for one entry are separate records, joined by “and”; a condition that tells them apart may be missing. Equal values may be shown once. Records with an inconclusive call do not appear. A call without a number means that no potency is given here. The source holds several records for some structures; these can differ, active in one and inactive in another. Activity calls are given as the source filed them. Unless noted, the call rests on the fitted dose curve; in most records, active means well fitted curve in the direction sought with a large enough effect in the repeat runs; inconclusive means weak or mixed curves; inactive means no such curve, though single readings can be large; an effect the other way counts as inactive or inconclusive.
# Legend:
# [1] = qHTS assay to identify small molecule antagonists of the glucocorticoid receptor (GR) signaling pathway - cell viability counter screen (AID 720693); further: nearly all actives have a fitted effect of over 55% in size
# [2] = qHTS assay for identifying genotoxic compounds that show differential cytotoxicity against isogenic chicken DT40 cell lines with known DNA damage response pathways - Rad54/Ku70 mutant cell line (AID 743015); further: nearly all actives have a fitted effect of over 60% in size; further: potency means the concentration at half of the fitted maximal effect
# [3] = qHTS assay to identify small molecule antagonists of the androgen receptor (AR) signaling pathway - cell viability counter screen (AID 743033; further: nearly all actives have a fitted effect of over 45% in size; further: potency means the concentration at half of the fitted maximal effect)
# [4] = biological target: Androgen receptor (Homo sapiens) (UniProt P10275); assay: qHTS assay to identify small molecule antagonists of the androgen receptor (AR) signaling pathway (AID 743035; active means well fitted inhibition curve with a large enough effect in the signal ratio in the repeat runs, not every such curve was filed as active; the % refers to the signal ratio; further: potency means the concentration at half of the fitted maximal effect)
# Sequence of Androgen receptor (Homo sapiens) (P10275 whole entry, looked up): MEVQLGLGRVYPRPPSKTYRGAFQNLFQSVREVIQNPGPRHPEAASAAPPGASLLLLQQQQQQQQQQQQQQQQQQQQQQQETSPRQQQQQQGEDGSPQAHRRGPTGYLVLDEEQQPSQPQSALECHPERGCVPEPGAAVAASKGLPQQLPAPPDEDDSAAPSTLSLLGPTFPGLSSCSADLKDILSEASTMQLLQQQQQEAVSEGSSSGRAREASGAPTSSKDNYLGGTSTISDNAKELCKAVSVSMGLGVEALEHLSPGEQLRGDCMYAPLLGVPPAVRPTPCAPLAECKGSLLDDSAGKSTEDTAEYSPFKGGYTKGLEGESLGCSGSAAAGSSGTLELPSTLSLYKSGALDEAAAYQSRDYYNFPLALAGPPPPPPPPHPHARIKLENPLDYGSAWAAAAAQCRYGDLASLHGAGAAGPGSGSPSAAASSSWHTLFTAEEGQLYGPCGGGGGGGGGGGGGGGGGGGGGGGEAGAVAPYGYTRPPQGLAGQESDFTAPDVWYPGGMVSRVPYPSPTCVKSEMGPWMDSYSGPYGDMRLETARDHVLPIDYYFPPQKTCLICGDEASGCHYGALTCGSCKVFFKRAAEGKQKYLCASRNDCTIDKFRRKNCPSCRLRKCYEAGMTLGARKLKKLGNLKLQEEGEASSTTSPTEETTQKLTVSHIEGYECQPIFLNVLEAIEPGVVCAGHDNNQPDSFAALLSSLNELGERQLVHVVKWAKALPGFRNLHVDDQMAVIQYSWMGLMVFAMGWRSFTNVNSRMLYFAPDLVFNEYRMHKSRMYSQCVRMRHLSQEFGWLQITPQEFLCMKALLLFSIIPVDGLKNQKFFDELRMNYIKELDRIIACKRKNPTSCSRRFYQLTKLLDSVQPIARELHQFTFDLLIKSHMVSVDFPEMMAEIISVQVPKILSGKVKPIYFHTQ
# Summary of the method: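 HEK293 cells stably carrying a UAS-driven beta-lactamase reporter (AR-UAS-bla GripTite) were plated for 4 h at 37C, then given compound and the agonist R1881 and incubated 16 h. Reporter activity was read by LiveBLAzer B/G FRET fluorescence after 2 h at room temperature.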
# [5] = biological target: Androgen receptor (Homo sapiens) (UniProt P10275); assay: qHTS assay to identify small molecule agonists of the androgen receptor (AR) signaling pathway using the MDA cell line (AID 743040; further: nearly all actives have a fitted effect of over 20% in size)
# Summary of the method: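 Cells plated, 5 h at 37C/0% CO2; compound or DMSO pinned; 16 h at 37C; ONE-Glo added; luminescence measured after 30 min at room temperature. Reporter line: MDA-kb2 with MMTV-luciferase responsive to AR and GR.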
# [6] = qHTS assay to identify small molecule antagonists of the androgen receptor (AR) signaling pathway using the MDA cell line - cell viability counter screen (AID 743041; further: nearly all actives have a fitted effect of over 45% in size; further: potency means the concentration at half of the fitted maximal effect)
# Summary of the method: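 Cells were plated at 3,000 per well and left 5 h. Compounds in DMSO were then pinned in, followed by R1881. After 16 h at 37C, CellTiter-Fluor fluorescence gave viability.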
# [7] = biological target: Androgen receptor (Homo sapiens) (UniProt P10275); assay: qHTS assay to identify small molecule antagonists of the androgen receptor (AR) signaling pathway using the MDA cell line (AID 743042; further: nearly all actives have a fitted effect of over 55% in size; further: potency means the concentration at half of the fitted maximal effect)
# Summary of the method: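 Antagonist mode: compounds plus R1881 agonist added to MDA-kb2 AR-luc cells, incubated 16 h at 37C. Luciferase reporter luminescence quantified, with multiplexed CellTiter-Fluor readout for cell viability.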
# [8] = qHTS assay for identifying genotoxic compounds that show differential cytotoxicity against isogenic chicken DT40 cell lines with known DNA damage response pathways - Rev3 mutant cell line (AID 743014); further: nearly all actives have a fitted effect of over 55% in size; further: potency means the concentration at half of the fitted maximal effect
# [9] = qHTS assay for identifying genotoxic compounds that show differential cytotoxicity against isogenic chicken DT40 cell lines with known DNA damage response pathways - wild type cell line (AID 743012); further: nearly all actives have a fitted effect of over 60% in size; further: potency means the concentration at half of the fitted maximal effect
# Summary of the method: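 Parental DNA repair-proficient DT40 cells, 300 per well, were pre-incubated ~0.5 h at 37 C/5% CO2, pin-dosed with compounds in DMSO, then incubated 40 h. Viability was read as CellTiter-Glo luminescence after 30 min at room temperature.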
# [10] = biological target: Androgen receptor (Homo sapiens) (UniProt P10275); assay: qHTS assay to identify small molecule agonists of the androgen receptor (AR) signaling pathway (AID 743036; active means well fitted activation curve with a large enough effect in the signal ratio in the repeat runs, with a control signal flat, not every such curve was filed as active; the % refers to the signal ratio)
# Summary of the method: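 Cell-based FRET reporter assay: HEK293 line with a UAS-beta-lactamase construct, compounds added in DMSO, 16 h exposure at 37C, then 2 h substrate step at room temperature and fluorescence intensity read.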
smiles,measurement,setting,value
CCCC(=O)c1ccccc1,Potency,[1],inactive
same,Potency,[2],inactive
same,Potency,[3],inactive
same,Potency,[4],inactive
same,outcome,[5],inactive
same,Potency,[6],inactive
same,Potency,[7],inactive
CCCCOCCOC(=O)c1ccccc1C(=O)OCCOCCCC,Potency,[1],inactive
same,Potency,[8],42.4 µM (active) and 27.3 µM (active)
same,Potency,[2],42.4 µM (active) and 61.1 µM (active)
same,Potency,[3],53.8 µM (active) and inactive
same,Potency,[6],inactive
C=CC(=O)OCCCCCCOC(=O)C=C,Potency,[9],24.3 µM (active)
same,Potency,[8],55.1 µM (active) and 30.6 µM (active)
same,Potency,[2],69.4 µM (active) and 24.3 µM (active)
same,outcome,[5],inactive
same,Potency,[6],inactive
BrC1CCC(Br)C(Br)CCC(Br)C(Br)CCC1Br (centres undefined),Potency,[9],46.1 µM (active)
same,Potency,[8],inactive and 41.1 µM (active)
same,Potency,[3],46.5 µM (active)
same,Potency,[4],inactive
same,Potency,[10],inactive
same,outcome,[5],inactive
same,Potency,[7],inactive
O=C1NCC2(CCN(CCc3ccccc3)CC2)O1,Potency,[3],inactive
same,Potency,[6],inactive
O=C(Nc1ccccc1SSc1ccccc1NC(=O)c1ccccc1)c1ccccc1,Potency,[9],2.45 µM (active) and 1.37 µM (active)
same,Potency,[8],1.38 µM (active) and 1.72 µM (active)
same,Potency,[2],2.45 µM (active) and 1.72 µM (active)
same,Potency,[3],11 µM (active) and 19.5 µM (active)
O=C(O[C@@H]1Cc2c(O)cc(O)cc2O[C@@H]1c1cc(O)c(O)c(O)c1)c1cc(O)c(O)c(O)c1,Potency,[1],inactive
same,Potency,[8],54.6 µM (active)
same,Potency,[3],inactive
NC(=Nc1ccccc1)Nc1ccccc1,Potency,[1],inactive
same,Potency,[8],inactive and 42 µM (active)
same,Potency,[3],inactive
CC(=O)OCC1=C(C(=O)O)N2C(=O)[C@@H](NC(=O)Cc3cccs3)[C@H]2SC1,Potency,[1],inactive
same,Potency,[2],inactive
same,Potency,[3],inactive
same,Potency,[6],inactive
O=C(O)c1cccc(C(=O)O)c1,Potency,[1],inactive
same,Potency,[3],inactive
same,Potency,[6],inactive
Cc1c(O)cccc1C(=O)N[C@@H](CSc1ccccc1)[C@H](O)CN1C[C@H]2CCCC[C@H]2C[C@H]1C(=O)NC(C)(C)C,Potency,[9],11.9 µM (active) and 29.8 µM (active)
same,Potency,[8],13.3 µM (active) and 23.7 µM (active)
same,Potency,[3],19 µM (active) and 16.9 µM (active)
same,Potency,[4],10.7 µM (active) and 6.74 µM (active)
same,outcome,[5],inactive
same,Potency,[6],27.8 µM (active) and 59.5 µM (active)
same,Potency,[7],26.6 µM (active) and 29.8 µM (active)
Cc1ccc(-c2cc(C(F)(F)F)nn2-c2ccc(S(N)(=O)=O)cc2)cc1,Potency,[9],23.7 µM (active) and 27.3 µM (active)
same,Potency,[8],21.1 µM (active) and 54.3 µM (active) and 24.3 µM (active)
same,Potency,[2],29.8 µM (active) and 54.3 µM (active) and 24.3 µM (active)
same,Potency,[3],34.5 µM (active) and 43.6 µM (active)
same,Potency,[4],23.9 µM (active)
same,Potency,[10],inactive
same,outcome,[5],inactive
same,Potency,[7],inactive and 60.9 µM (active) and 68.6 µM (active)
c1ccc2cc3c(ccc4ccccc43)cc2c1,Potency,[1],inactive
same,Potency,[8],inactive
same,Potency,[3],inactive
same,Potency,[6],inactive
CC(C)(C)c1ccc(O)c(C(C)(C)C)c1,Potency,[9],27.3 µM (active)
same,Potency,[8],27.2 µM (active) and 24.3 µM (active)
same,Potency,[2],30.5 µM (active) and 27.3 µM (active)
same,Potency,[6],inactive
CC(C)CCOC(=O)c1ccc(N(C)C)cc1,Potency,[1],inactive
same,Potency,[3],inactive
CC(C)C(=O)c1c(C(C)C)nn2ccccc12,Potency,[1],inactive
same,Potency,[8],inactive
same,Potency,[3],inactive
same,Potency,[6],inactive
CCCCCCCCCCCCCCCCCl,Potency,[1],inactive
same,Potency,[8],inactive
same,Potency,[2],inactive
same,Potency,[3],inactive
same,Potency,[6],inactive
CCc1cc(C(C)(C)C)c(O)c(C(C)(C)C)c1,Potency,[1],inactive
same,Potency,[8],inactive and 15.4 µM (active)
same,Potency,[3],inactive
same,Potency,[6],inactive
Nc1nc(=S)c2[nH]cnc2[nH]1,Potency,[8],1.88 µM (active) and 1.33 µM (active) and 686 nM (active)
same,Potency,[3],26.8 µM (active) and 1.95 µM (active)
same,Potency,[4],16.9 µM (active) and 10.7 µM (active) and 6.92 µM (active)
same,Potency,[10],inactive
same,outcome,[5],inactive
same,Potency,[7],inactive
NC(N)=NC(=O)Cc1c(Cl)cccc1Cl,Potency,[1],inactive
same,Potency,[8],inactive
same,Potency,[2],inactive
same,Potency,[3],inactive
same,Potency,[6],inactive
Cc1ccc(S(=O)(=O)Oc2ccc(N=Nc3ccc(-c4ccc(N=Nc5c(O)ccc6cc(S(=O)(=O)O)cc(S(=O)(=O)O)c56)c(C)c4)cc3C)cc2)cc1,Potency,[1],inactive
same,Potency,[8],27.4 µM (active) and 17.8 µM (active)
same,Potency,[2],54.7 µM (active) and 11.2 µM (active)
same,Potency,[3],inactive
same,Potency,[4],inactive
same,Potency,[10],inactive
same,outcome,[5],inactive
same,Potency,[6],54.7 µM (active) and 35.5 µM (active)
CC(C)(C)NCC(O)c1cc(O)cc(O)c1 (centres undefined),Potency,[9],inactive
same,Potency,[2],inactive
same,Potency,[3],inactive
O=C(O)CCc1ccccc1,Potency,[9],inactive
same,Potency,[8],inactive
same,Potency,[2],inactive
same,Potency,[3],inactive
same,Potency,[6],inactive
OCCN1CCNCC1,Potency,[1],inactive
same,Potency,[8],31.2 µM (active)
same,Potency,[3],inactive
CCCCCC(=O)O[C@]1(C(C)=O)CC[C@H]2[C@@H]3CCC4=CC(=O)CC[C@]4(C)[C@H]3CC[C@@]21C,Potency,[9],3.76 µM (active) and 3.83 µM (active)
same,Potency,[8],3.76 µM (active) and 2.15 µM (active)
same,Potency,[2],7.5 µM (active) and 5.41 µM (active)
same,Potency,[3],inactive and 24.4 µM (active)
same,Potency,[6],inactive
O=C(O)c1cn(-c2ccc(F)cc2)c2cc(N3CCNCC3)c(F)cc2c1=O,Potency,[1],inactive
same,Potency,[8],inactive
same,Potency,[3],inactive
same,Potency,[6],inactive
N[C@@H]1CONC1=O,Potency,[9],inactive
same,Potency,[8],inactive
same,Potency,[3],inactive
same,Potency,[6],inactive
